Results filed as inconclusive are left out. The source made the active and inactive calls. Calls follow the shape of the dose curve; as a rule, active = well fitted inhibition curve with a large enough effect; inconclusive = small, poorly fitted or top-dose-only effect, or effect the other way; inactive = flat fitted curve, though single readings scatter.
Biological target: ATP-dependent 6-phosphofructokinase (Trypanosoma brucei brucei) (UniProt O15648)
Assay: qHTS Assay to Find Inhibitors of T. brucei phosphofructokinase: hit validation (AID 492961);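 also: luminescence reports ADP formed as PFK phosphorylates fructose-6-phosphate with ATP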
Details: T. brucei PFK, ADP-Glo luminescence; series mostly up to 51.4 µM
How it was run: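 Compounds titrated; %activity normalized to 0x and 1x enzyme controls, curve-fitted. Readout: ADP-Glo luminescence after 45 min room-temperature reaction of 1.25 nM PFK, 0.1 mM ATP, 0.5 mM F6P, pH 8.0.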

Chain of ATP-dependent 6-phosphofructokinase (Trypanosoma brucei brucei) (O15648 whole entry, looked up): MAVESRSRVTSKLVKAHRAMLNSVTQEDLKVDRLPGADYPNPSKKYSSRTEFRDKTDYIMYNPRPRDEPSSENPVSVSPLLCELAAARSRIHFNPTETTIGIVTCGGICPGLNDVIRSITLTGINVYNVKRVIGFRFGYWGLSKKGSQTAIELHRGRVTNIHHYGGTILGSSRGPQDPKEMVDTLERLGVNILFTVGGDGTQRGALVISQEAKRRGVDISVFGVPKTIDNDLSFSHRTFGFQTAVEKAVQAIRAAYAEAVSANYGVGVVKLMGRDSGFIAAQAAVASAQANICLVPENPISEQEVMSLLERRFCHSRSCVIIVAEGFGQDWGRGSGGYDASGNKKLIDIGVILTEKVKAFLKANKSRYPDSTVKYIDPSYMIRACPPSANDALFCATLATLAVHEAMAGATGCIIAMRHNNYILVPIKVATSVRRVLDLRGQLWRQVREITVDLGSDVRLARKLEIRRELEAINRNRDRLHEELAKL

| Structure (SMILES) | outcome |
| --- | --- |
| CC(C)CCCC(C)CCCC(C)CCCCC(C)CCCC(C)CCCC(C)C (stereo not drawn) | inactive |
| CCCNC(C)(C)COC(=O)c1ccccc1 | inactive |
| c1ccc2[nH]ccc2c1 | inactive |
| CCN(CC)CC1CCCCN1CC(=O)N1c2ccccc2C(=O)Nc2cccnc21 (stereo not drawn) | inactive |
| COc1cc(O)cc(O)c1 | inactive |
| Cc1cc(O)cc(C)c1Cl | inactive |
| Cc1ncc(CO)c(CN)c1O | inactive |
| Cc1c(NC(=O)c2cccnc2)c(=O)n(-c2ccccc2)n1C | inactive |
| O=C(NCCCN1CCOCC1)c1ccc(Cl)cc1 | inactive |
| NC(=O)c1ccc([N+](=O)[O-])cc1Cl | inactive |
| CC(C)C[C@@H](N)C(=O)O | inactive |
| NCc1ccc(S(N)(=O)=O)cc1 | inactive |
| O=C(O)Cc1cn(-c2ccccc2)nc1-c1ccc(Cl)cc1 | inactive |
| O=C(O)CCC(=O)O | inactive |
| CCc1nnc(NS(=O)(=O)c2ccc(N)cc2)s1 | inactive |
| O=c1[nH]c2cc(C(F)(F)F)c(N3CCOCC3)cc2n(CP(=O)(O)O)c1=O | inactive |
| Cc1c(C(=O)NCCO)[n+](=O)c2ccccc2n1[O-] | inactive |
| NC(=O)NS(=O)(=O)c1ccc(N)cc1 | inactive |
| COc1cc(C(=O)NCCCCCC(=O)O)cc(OC)c1OC | inactive |

| Structure (SMILES) | outcome |
| --- | --- |
| OCC(O)CS (stereo not drawn) | inactive |
| COc1ccc(Cc2cnc(N)nc2N)cc1OC | inactive |
| N[C@@H](Cc1ccc(O)cc1)C(=O)O | inactive |
| CCOC(=O)c1cccnc1 | inactive |
| Nc1c2c(nc3c1CCC3)CCCC2 | inactive |
| COC(=O)c1ccccc1C(=O)c1ccc(OCCN2CCCCC2)cc1 | inactive |
| CN/C(=C\[N+](=O)[O-])NCCSCc1csc(CN(C)C)n1 | inactive |
| O=C(O)c1ccc[n+]([O-])c1 | inactive |
| CCN1CC(CCN2CCOCC2)C(c2ccccc2)(c2ccccc2)C1=O (stereo not drawn) | inactive |
| NS(=O)(=O)c1cc2c(cc1C(F)(F)F)NCNS2(=O)=O | inactive |
| O=C(/C=C/c1ccccc1)OCc1ccccc1 | inactive |
| CN(C/C=C/C#CC(C)(C)C)Cc1cccc2ccccc12 | inactive |
| CCCCCCCCCCCCCCCCN | inactive |
| O=C1c2ccccc2S(=O)(=O)N1CCCCN1CCN(c2ncccn2)CC1 | inactive |
| CN1CCCN=C1COC(=O)C(O)(c1ccccc1)C1CCCCC1 (stereo not drawn) | inactive |
| CCOC(N)=O | inactive |
| CC(=O)SC[C@@H](Cc1ccccc1)C(=O)NCC(=O)OCc1ccccc1 | inactive |
| Nc1ccncc1N | inactive |
| C[C@H]1COc2c(C3(N)CC3)c(F)cc3c(=O)c(C(=O)O)cn1c23 | inactive |
